Laboratory results as given in PubChem BioAssay AID1159580 (chemical genetic matrix, 2015).
Several values for one entry are separate records, joined by “and”; a condition that tells them apart may be missing. Identical values can stand only once. Out of some 5,500 compounds screened, about 2,000 (36%) were called active. Roughly 18% stayed inconclusive and do not appear here. No stated cut-off is given here; in the data, active means normalized growth mostly below about 0.91 (no sharp cut-off); inconclusive means no clear call, values can overlap the other calls; inactive means mostly above about 0.92. The list shows a part of the results.

Assay: chemical genetic growth profiling, strain panel (AID 1159580);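 further: tested at 20 µM; growth read once vehicle control cultures reached saturation at 30 °C; 1 = growth at the plate median or of vehicle wells; lower values mean less growth of the strain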
Conditions: S. cerevisiae deletion strains, growth OD

Measured: normalized growth

Nc1ccncc1
inactive: locus YAL013W, strain DEP1, active compounds read low 1.02 and 1.01 | locus YAL021C, strain ccr4, active compounds read low 0.996 | locus YAL026C, strain drs2, active compounds read low 1 | locus YAL030W, strain snc1, active compounds read low 0.997 | locus YAL040C, strain CLN3, active compounds read low 0.997 | locus YBL061C, strain skt5, active compounds read low 0.99 | locus YBR009C, strain hhf1, active compounds read low 1 | locus YBR021W, strain FUR4, active compounds read low 1.02 | locus YBR023C, strain chs3, active compounds read low 0.993 | locus YBR171W, strain sec66, active compounds read low 0.979 | locus YBR229C, strain ROT2, active compounds read low 0.985 | locus YBR231C, strain swc5, active compounds read low 0.994 | locus YBR279W, strain paf1, active compounds read low 0.998 | locus YCL011C, strain gbp2, active compounds read low 0.995 | locus YCL016C, strain dcc1, active compounds read low 1 | locus YCL029C, strain bik1, active compounds read low 0.973 | locus YCL061C, strain MRC1 (second series), active compounds read low 1 | locus YCL061C, strain MRC1, active compounds read low 0.99 | locus YCL069W, strain vba3, active compounds read low 0.998 | locus YCR088W, strain abp1, active compounds read low 0.981 | locus YDL005C, strain med2, active compounds read low 0.991 | locus YDL035C, strain GPR1, active compounds read low 1.03 | locus YDL040C, strain nat1, active compounds read low 0.989 | locus YDL074C, strain BRE1, active compounds read low 1.05 | locus YDL101C, strain DUN1, active compounds read low 1.01 | locus YDL134C, strain PPH21, active compounds read low 1.02 | locus YDL185W, strain tfp1, active compounds read low 0.981 | locus YDL192W, strain arf1, active compounds read low 0.98 | locus YDR001C, strain nth1, active compounds read low 0.991 | locus YDR069C, strain doa4, active compounds read low 1 | locus YDR101C, strain arx1, active compounds read low 0.972 | locus YDR137W, strain rgp1, active compounds read low 1 | locus YDR150W, strain NUM1, active compounds read low 1.02 | locus YDR159W, strain sac3, active compounds read low 1 | locus YDR162C, strain NBP2, active compounds read low 1.01 | locus YDR195W, strain ref2 1.01 | locus YDR297W, strain sur2, active compounds read low 1 | locus YDR318W, strain mcm21, active compounds read low 0.955 | locus YDR334W, strain swr1, active compounds read low 0.997 | locus YDR335W, strain msn5, active compounds read low 0.997 | locus YDR363W, strain ESC2, active compounds read low 1.01 | locus YDR388W, active compounds read low 0.965 | locus YDR392W, strain spt3, active compounds read low 0.994 | locus YDR502C, strain sam2, active compounds read low 0.968 | locus YEL003W, strain gim4, active compounds read low 1 | locus YEL037C, strain rad23, active compounds read low 0.989 | locus YEL061C, strain CIN8 (second series), active compounds read low 0.994 | locus YEL061C, strain CIN8, active compounds read low 1.01 | locus YER002W, strain NOP16, active compounds read low 1.01 | locus YER015W, strain faa2, active compounds read low 0.995 | locus YER016W, strain bim1, active compounds read low 0.995 | locus YER110C, active compounds read low 0.973 | locus YER111C, strain swi4, active compounds read low 0.987 | locus YER155C, strain BEM2 (second series), active compounds read low 0.947 | locus YER155C, strain BEM2, active compounds read low 1.01 | locus YER167W, strain BCK2, active compounds read low 1.02 | locus YFR010W, strain ubp6, active compounds read low 0.996 | locus YGL078C, strain dbp3, active compounds read low 0.982 | locus YGL086W, strain mad1, active compounds read low 0.975 | locus YGL167C, strain pmr1, active compounds read low 0.992 | locus YGL173C, strain kem1, active compounds read low 0.99 | locus YGL227W, strain vid30, active compounds read low 0.98 | locus YGL240W, strain doc1, active compounds read low 1 | locus YGL248W, strain PDE1, active compounds read low 1.02 | locus YGL253W, strain hxk2, active compounds read low 1 | locus YGR078C, strain PAC10, active compounds read low 1.02 and 1.01 | locus YGR135W, strain pre9, active compounds read low 0.971 | locus YGR229C, strain SMI1, active compounds read low 1.01 and 1 | locus YGR252W, strain gcn5, active compounds read low 0.92 | locus YHR013C, strain ard1, active compounds read low 0.999 | locus YHR027C, strain rpn1, active compounds read low 0.998 | locus YHR030C, strain SLT2, active compounds read low 1.01 and 0.98 | locus YHR079C, strain IRE1 (second series), active compounds read low 0.965 | locus YHR079C, strain IRE1, active compounds read low 0.961 | locus YHR094C, strain hxt1, active compounds read low 0.974 | locus YHR129C, strain ARP1, active compounds read low 1.01 | locus YHR142W, strain chs7, active compounds read low 0.993 | locus YHR200W, strain rpn10, active compounds read low 0.96 | locus YIL066C, strain RNR3, active compounds read low 1.03 | locus YIL073C, strain SPO22, active compounds read low 0.993 | locus YIL125W, strain kgd1, active compounds read low 0.991 | locus YIR030C, strain dcg1, active compounds read low 0.975 | locus YJL092W, strain hpr5, active compounds read low 0.99 | locus YJL095W, strain BCK1 (second series), active compounds read low 0.991 | locus YJL095W, strain BCK1, active compounds read low 0.978 and 0.981 | locus YJL115W, strain asf1, active compounds read low 0.984 | locus YJL129C, strain trk1, active compounds read low 0.988 | locus YJL134W, strain LCB3, active compounds read low 1.01 | locus YJL154C, strain vps35, active compounds read low 0.992 | locus YJL164C, strain tpk1, active compounds read low 1.01 | locus YJL166W, strain qcr8, active compounds read low 0.989 | locus YJL168C, strain set2, active compounds read low 0.963 | locus YJL187C, strain SWE1 (second series), active compounds read low 1.03 | locus YJL187C, strain SWE1, active compounds read low 1 | locus YJR043C, strain POL32, active compounds read low 1 | locus YJR066W, strain TOR1, active compounds read low 0.917
